L3MBTL1 block: inhibitors of human L3MBTL1. 230,000 tested, 0.66% active. Potency, µM (top dose mostly 57.1 µM), without a hit: at the highest dose activity, negative = inhibition, actives largely listed as inhibitors. AlphaScreen L3MBTL1–H3K9me1 peptide binding. Q9Y468; also: % is scaled to controls: 0 for no effect and ±100 for the full control effect; nearly all actives have a fitted effect of over 60% in size
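L3MBTL1 (50 nM) pre-complexed 30 min with biotinylated H3(1-15)K9me1 peptide (75 nM), then compounds added for 30 min at room temperature; AlphaScreen streptavidin donor/nickel chelate acceptor beads (10 ug/mL final) read after 30 min dark incubation.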
G9a block: inhibitors of human histone lysine methyltransferase G9a; Potency, µM (highest dose often 102 µM), inactives show at the top dose activity, negative = inhibition, actives largely listed as inhibitors; 350,000 tested, 8.8% active; G9a H3K9 monomethylation, AlphaScreen, 2 h; AID 504332; also: % is scaled to controls: 0 for no effect and ±100 for the full control effect; nearly all actives have a fitted effect of over 75% in size
Target sequence (Q96KQ7 913-1193 limits assumed): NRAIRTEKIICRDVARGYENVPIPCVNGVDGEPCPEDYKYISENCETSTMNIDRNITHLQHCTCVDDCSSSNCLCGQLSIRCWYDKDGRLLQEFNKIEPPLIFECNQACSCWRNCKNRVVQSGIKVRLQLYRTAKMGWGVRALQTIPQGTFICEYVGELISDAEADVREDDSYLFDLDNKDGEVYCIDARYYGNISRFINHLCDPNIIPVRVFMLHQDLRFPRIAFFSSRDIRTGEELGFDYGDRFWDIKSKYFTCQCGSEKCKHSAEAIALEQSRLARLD
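G9a (20 nM) was preincubated 15 min with compound, then reacted 2 h at room temperature with 500 nM biotin-H3K9 peptide and 20 µM SAM. Monomethyl-H3K9 detected by AlphaScreen using anti-H3K9me1 antibody.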
Sfp inh: blocks B. subtilis Sfp PPTase activity; Q9F4F7; Biochemical Sfp PPTase activity, qHTS; 310,000 tested, 3.5% active; Potency, µM, inactives show largest response in the series, negative = inhibition, most hits filed as inhibitors;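 also: the enzyme is Sfp with the accession as filed and its product quenches rhodamine fluorescence; 0% = enzyme reaction without inhibitor and -100% = no enzyme wells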
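Buffer: 50 mM Hepes-Na pH 7.6, 10 mM MgCl2, 0.01% Nonidet P-40, 0.01% BSA. Enzyme 15 nM, pre-exposed to compound 15 min; substrates then added and fluorescence change tracked over 30 min.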
HP1b binding inh: inhibitors of HP1-beta chromodomain binding to methylated histone tails | 390,000 tested, 0.56% active | P83916 | AlphaScreen HP1-beta / biotin-H3K9me3 peptide binding | Potency, µM (series often up to 114 µM), inactives show at the top dose activity change, negative = inhibition, actives largely listed as inhibitors; also: nearly all actives have a fitted effect of over 70% in size
Target sequence (P83916 whole entry, looked up): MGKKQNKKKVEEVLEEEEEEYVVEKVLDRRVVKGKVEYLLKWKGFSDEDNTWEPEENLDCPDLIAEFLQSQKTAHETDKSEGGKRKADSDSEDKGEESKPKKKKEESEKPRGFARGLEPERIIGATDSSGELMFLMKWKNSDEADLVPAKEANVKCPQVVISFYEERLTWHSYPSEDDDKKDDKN
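HP1-beta protein (50 nM final) preincubated 30 min at room temperature with biotinylated H3(1-18)K9me3 peptide (50 nM) in PBS pH 7.4, 0.01% Tween-20, then compound added for 30 min. AlphaScreen streptavidin donor/nickel chelate acceptor beads (10 ug/mL final), 30 min dark, luminescence read.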
BAZ2B inh: BAZ2B (human) inhibition. Q9UIF8. AlphaScreen BAZ2B-H3K14Ac peptide displacement. Potency, µM (doses to about 114 µM), without a hit: top-dose activity change, negative = inhibition, most hits filed as inhibitors. 360,000 tested, 4.4% active; also: % is scaled to controls: 0 for no effect and ±100 for the full control effect; nearly all actives have a fitted effect of over 60% in size
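AlphaScreen luminescence quantifies BAZ2B engagement of H3K14Ac peptide; the protein and biotinylated peptide are both at 50 nM final, buffer PBS pH 7.4 with 0.01% Tween-20, all steps at room temperature.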
JMJD2A Tudor: inhibitors of human JMJD2A Tudor domain; AlphaScreen JMJD2A-Tudor / H3K4me3 peptide binding; Potency, µM (highest dose often 114 µM), for the others: top-dose activity change, negative = inhibition, hits mostly inhibitors; 390,000 tested, 4.4% active; AID 504339; also: % is scaled to controls: 0 for no effect and ±100 for the full control effect; nearly all actives have a fitted effect of over 50% in size
Active calls of the source: *; ? = inconclusive; / = no result shown; [ ] = remark or other dose. Only some compounds are listed: those with a hit (about 12% of all), similar ones and a draw of the others. Calls follow the shape of the dose curve; as a rule, active = well fitted curve in the direction sought with a large enough effect; inconclusive = small, poorly fitted or top-dose-only effect, or another doubt; inactive = no such curve, though single readings can be large; an effect the other way counts as inactive or inconclusive. Potency is read from the fitted curve at half-maximal effect.

SMILES	L3MBTL1 block	G9a block	Sfp inh	HP1b binding inh	BAZ2B inh	JMJD2A Tudor
COCc1cc(C)nc2sc3c(c12)NC(c1ccccc1C(=O)O)N(c1ccc(OC)cc1)C3=O (stereo not given)	/	6%[59 µM]	/	28%	-1%	-28%
CCc1ccccc1NC(=O)Cn1c(=O)n(CCCCCC(=O)NCc2ccc(C)cc2)c(=O)c2sccc21	/	-36%[59 µM]	/	41%	?	-10%
CCCCNC(=O)Cn1c(=O)cc(C)c2c(C)nn(-c3cccc(Cl)c3C)c21	/	6%[59 µM]	/	11%	-4%	-8%
Cc1noc(C)c1C(=O)Nc1cccc(S(=O)(=O)N2CCCCC2)c1	4%	2%[59 µM]	/	32%	-4%	0%
Cc1cccc(NC(=O)c2oc3ccccc3c2NC(=O)Cc2coc3cc(C)cc(C)c23)c1	/	1%[59 µM]	/	21%	-4%	-12%
Cc1cccc(N(CC(=O)NCCSCc2ccc(Cl)cc2)S(C)(=O)=O)c1C	/	-5%[59 µM]	/	34%	-1%	-11%
COc1cc(CCC(=O)Nc2nnc(-c3cccnc3)s2)cc(OC)c1OC	/	40µM*	-23%	-10%	-5%	-20%
Cc1ccc(Nc2ncnc3c2nnn3Cc2ccccc2)cc1	-5%	47%	6%	11%	21%	-6%
Cc1cccc(OCC(=O)Nc2ccccc2C(=O)OCc2cc(=O)n3nc(C)sc3n2)c1	/	-3%[59 µM]	/	0%	-3%	-18%
COc1ccc(OC)c(C2C(C#N)=C(N)Oc3c2c(C)nn3-c2cccc(Cl)c2)c1 (stereo not given)	-14%	40µM*	-2%	-38%	40µM*	50µM*
O=c1oc2cc(O)ccc2cc1-c1ccc2c(c1)OCCO2	/	/	-2%	/	/	/
COc1ccc2c(c1)OC[C@H]1c3cc4c(cc3O[C@@H]21)OCO4	/	/	13%	/	/	/
CC(=O)NCCCC(=O)NNC1CC(=O)N(c2cccc(Cl)c2)C1=O (stereo not given)	1%	5.6µM*	?	-24%	-5%	-16%
O=C(CSc1cccc[n+]1[O-])c1cccs1	8%	18µM*	4%	15%	-12%	-9%
COc1cc(/C=C2\CCCc3c2nc2ccccc2c3C(=O)O)cc([N+](=O)[O-])c1O	/	40µM*	12%	?	56µM*	?
Cc1nc2ccc(N=NC3=C(O)CC(C)(C)CC3=O)cc2s1	-5%	?	-12%	-15%	?	?
O=C(NC(=O)c1ccc(F)cc1F)Nc1ccc(Cl)cc1	/	45µM*	16%	43%	-10%	-13%
Cc1ccc(OCC(=O)N(C)CCc2ccccn2)cc1	0%	20%[2.33 µM]	-8%	-16%	?	10µM*
OCC1OC([S-])[C@H](O)C(O)C1O.[Au+] (stereo not given in full)	/	?	2.2µM*	/	/	/
O=C(CCC(=O)c1cccs1)Nc1ncccc1O	?	?	/	17%	56µM*	?
CCOc1ccc(CCNS(=O)(=O)c2c(C)nc3sc(C)cn3c2=O)cc1OCC	/	-8%[59 µM]	/	61%	-14%	-3%
OC(CNCC(c1ccco1)N1CCCCC1)c1ccccc1 (stereo not given)	-7%	2.2µM*	?	-56%	50µM*	1.1µM*
Oc1ccc(/C=N/N(c2ccccc2)c2ccccc2)c(O)c1O	/	14µM*	-41%	/	25µM*	/
CCOc1ccc(Nc2nc(N)c([N+](=O)[O-])c(N3CCN(C)CC3)n2)cc1	/	79µM*	12%	16%	?	-25%
CCOC(=O)c1ccc(NC2c3ccccc3C(=O)N2c2ccccn2)cc1 (stereo not given)	/	50µM*	-21%	15%	-1%	-18%
SMILES	L3MBTL1 block	G9a block	Sfp inh	HP1b binding inh	BAZ2B inh	JMJD2A Tudor
COc1ccc(C(=O)/C=C/c2ccc(O)cc2)c(O)c1C/C=C(\C)CCC=C(C)C	9%	/	/	-19%	/	28µM*
Cc1ccc(CNC(=O)CSc2nc3ccsc3c(=O)n2-c2ccc(Br)cc2)cc1	/	-2%[59 µM]	/	22%	-4%	-6%
COc1ccc(/C(O)=C2/C(=O)C(=O)N(CCCC(=O)O)C2c2ccc(OC)c(OC)c2)cc1 (stereo not given)	13%	-2%[0.0925 µM]	5%	8%	4%	-10%
NS(=O)(=O)c1cccc(NC(=O)CSc2ccccn2)c1	/	?	?	28%	5%	-3%
CC(C)C[C@@H](CNCC(=O)[C@H](CC(C)C)NC(=O)c1[nH]cnc1C(=O)N[C@@H](C)CN)NC(=O)c1nc[nH]c1C(=O)N[C@@H](CC(=O)O)C(=O)O	/	/	/	60%	/	50µM*
CCOC(=O)C1CCN(C(=O)CSc2n[nH]c(-c3ccccc3)n2)CC1	/	-23%[59 µM]	/	29%[57 µM]	3%	-3%
O=C(C(NS(=O)(=O)c1cccs1)c1ccccc1)N1CCN(c2ccccc2)CC1 (stereo not given)	-4%	45µM*	2%	4%	?	?
COc1ccc(CNC(=O)CN(C)Cc2ccc(C(C)(C)C)cc2)cc1	/	40µM*	?	?	22µM*	2.8µM*
CCOC(=O)COc1c(Cl)cc(C2NC(=S)NC(c3ccccc3)=C2C(C)=O)cc1OC (stereo not given)	1%	-9%[59 µM]	-5%	14%	-25%	-35%
C[C@H](NC(=O)c1nc[nH]c1C(=O)NCCCCCN)C(=O)OC(C)(C)C	1%	23%[2.33 µM]	/	13%	50µM*	56µM*
S=C(N/N=C/c1cccc2ccccc12)Nc1cccc(Cl)c1	-24%	-1%	18%	9%	79µM*	-20%
O=C(C[n+]1cccc2ccccc21)c1ccccc1	14%	45µM*	?	47%	11%	1%[57.1 µM]
CC(=NNc1nc2ccccc2o1)c1cc2ccccc2cn1	/	/	/	-17%	/	10µM*
CC(C)n1c(SCC(=O)N2CCCCC2)nc2c1c(=O)n(C)c(=O)n2C	/	1%	27%	49%	7%	-1%
Cc1cc(C)[n+](-c2ccc(C(C)C)cc2)c2[nH]c(=O)[nH]c(=O)c12	5%	?	27%	37%	-1%	-11%
CN(C)S(=O)(=O)c1cccc(COC(=O)c2cc([N+](=O)[O-])ccc2N2CCOCC2)c1	-4%	56µM*	/	-1%	-3%	-25%
COc1ccc(C(=O)N2CCN(c3cccc(Cl)c3)CC2)cc1	9%	-8%[59 µM]	10%	38%	-4%	-15%
Cc1cccc(NC(=O)CSCC(=O)N(C)CCOc2ccc(Cl)cc2)c1	0%	56µM*	/	23%	-3%	-10%
O=C(CSc1c2c(nc3ccccc13)CCCC2)NCc1ccco1	/	?	-26%	39%	-14%	-4%
O=C(c1ccco1)N(Cc1ccc(Cl)cc1)Cc1ccco1	/	32µM*	1%	32%	?	-5%
Cc1ccc2oc(C(=O)N(Cc3ccc(N(C)C)cc3)C3CCS(=O)(=O)C3)c(C)c2c1 (stereo not given)	/	25µM*	4%	?	11µM*	20µM*

High-throughput results from PubChem.
